{
  "source": "PubChem BioAssay AID2320",
  "about": "(National Center for Advancing Translational Sciences (NCATS), 2010)",
  "note": "Inconclusive results are not listed. Unmarked numbers belong to inactive results. Active and inactive are the calls of the source. Calls follow the shape of the full dose curve. Potency is read from the fitted curve at half-maximal effect.",
  "data": [
    {"assay": "A qHTS for Small Molecule Inhibitors of Shiga Toxin (Confirmatory); also: nearly all actives have a fitted effect of over 75% in size; as to activity, positive = inhibition of toxin: 0% is about no effect", "details": "Cell-based Shiga toxin protection reporter assay; series mostly up to 38.3 µM; activity, positive = inhibition of toxin: at the top concentration", "units": {"activity, positive = inhibition of toxin": "%"}, "values": [
      {"smiles": "CCN1CCN(Cc2c(O)ccc3c(=O)c(-c4ccc(OC)c(OC)c4)c(C(F)(F)F)oc23)CC1", "activity, positive = inhibition of toxin": 91.1},
      {"smiles": "CCc1ccccc1NC(=O)Cn1nnc(-c2cccs2)n1", "activity, positive = inhibition of toxin": 15.7},
      {"smiles": "O=C(O)C1CCCCC1C(=O)Nc1ccc(-c2ccccc2)cc1", "note": "(stereo not drawn)", "Potency": "10 µM (active)"},
      {"smiles": "Cc1nnc(N2C(=O)C(=O)/C(=C(/O)c3ccc4c(c3)OCCO4)C2c2ccc([N+](=O)[O-])cc2)s1", "note": "(stereo not drawn)", "activity, positive = inhibition of toxin": 3.86},
      {"smiles": "O=C(Cn1cnc2cc([N+](=O)[O-])ccc2c1=O)NCc1ccc(Cl)cc1", "activity, positive = inhibition of toxin": -17.9},
      {"smiles": "NS(=O)(=O)c1ccc(CCNC(=O)c2ccc(NC3=NC4CS(=O)(=O)CC4S3)cc2)cc1", "note": "(stereo not drawn)", "activity, positive = inhibition of toxin": 25.9},
      {"smiles": "CCCc1nc2ccccc2c(=O)n1NC(=O)c1c(O)c2ccccc2[nH]c1=O", "Potency": "14.2 µM (active)"},
      {"smiles": "N#Cc1ccc(N=c2ssnc2Cl)cc1", "activity, positive = inhibition of toxin": 16.9},
      {"smiles": "O=C1ON=C(c2ccccc2)/C1=C/c1ccc(OS(=O)(=O)c2ccccc2)cc1", "Potency": "7.11 µM (active)"},
      {"smiles": "CCOc1ccccc1NC(=O)CCS(=O)(=O)c1cccs1", "activity, positive = inhibition of toxin": -34.2},
      {"smiles": "Cc1cc(NC(=O)/C=C/c2ccc(Br)cc2)no1", "Potency": "8.95 µM (active)"},
      {"smiles": "Cc1ccc(NC(=S)c2nc3ccccc3s2)cc1", "Potency": "0.895 µM (active)"},
      {"smiles": "Fc1ccccc1N=C1Nc2cccc3cccc1c23", "activity, positive = inhibition of toxin": 35},
      {"smiles": "CCCC(=O)Nc1cnc(NC(=O)c2cccc(F)c2)cc1C", "Potency": "0.711 µM (active)"},
      {"smiles": "COCCCNC(=O)NC(=O)c1ccccc1", "activity, positive = inhibition of toxin": 8.48},
      {"smiles": "Cc1cc(C)nc(SCC(=O)Nc2cc(C)on2)n1", "activity, positive = inhibition of toxin": -32.1},
      {"smiles": "CCc1nc2ccccc2c(=O)n1NCCc1ccccc1", "activity, positive = inhibition of toxin": 30.6},
      {"smiles": "CC(=O)N[C@@H](Cc1c[nH]c2ccccc12)C(=O)OCC(=O)Nc1ccc(Cl)c(S(=O)(=O)N(C)C)c1", "activity, positive = inhibition of toxin": 17.4},
      {"smiles": "O=C1NC(=Nc2ccc(O)cc2)S/C1=C\\C=C\\c1ccco1", "Potency": "0.634 µM (active)"},
      {"smiles": "COc1cccc(OC)c1OCCCOc1ccc(C)cc1Br", "activity, positive = inhibition of toxin": 28.7},
      {"smiles": "O=C(NCCc1c[nH]c2ccccc12)C(F)(F)F", "activity, positive = inhibition of toxin": -21.6},
      {"smiles": "c1cc2c(cc1Cn1cnnn1)OCO2", "activity, positive = inhibition of toxin": -16},
      {"smiles": "CCOC(=O)c1c(C)[nH]c(C2=NNC(=NC3CC3)SC2)c1C", "Potency": "0.0449 µM (active)"},
      {"smiles": "COc1ccccc1CNC(=O)Cn1cc([N+](=O)[O-])ccc1=O", "activity, positive = inhibition of toxin": 32.9},
      {"smiles": "CCOc1ncccc1C(=O)Nc1c(C)n(C)n(-c2ccccc2)c1=O", "activity, positive = inhibition of toxin": -36},
      {"smiles": "Cc1cccc(C(=O)Nc2nnc(SCC(=O)NC3CC3)s2)c1", "Potency": "4.49 µM (active)"},
      {"smiles": "Cc1ccc(-c2nnc(SCC(=O)NC3CCCC3)n2C)cc1", "activity, positive = inhibition of toxin": -30.6},
      {"smiles": "COc1ccc2[nH]c(-c3ccccc3)cc(=O)c2c1", "Potency": "0.0711 µM (active)"},
      {"smiles": "O=C(CSc1nnc(-c2ccccn2)o1)Nc1ccccc1C(F)(F)F", "Potency": "8.95 µM (active)"},
      {"smiles": "Cc1ccc(C(=O)CSc2nnnn2C(C)C)c(C)c1", "Potency": "0.449 µM (active)"},
      {"smiles": "Cc1cc(C)n(-c2nc(SCCN(C)C)c3c4c(sc3n2)COC(C)(C)C4)n1", "activity, positive = inhibition of toxin": -33.6},
      {"smiles": "CC(C)(C)C1CCC(C(=O)OCC(=O)c2ccc[nH]2)CC1", "note": "(stereo not drawn)", "Potency": "2.52 µM (active)"},
      {"smiles": "CN1CCN(C(=O)CN(C)S(=O)(=O)c2ccc(F)cc2)CC1", "activity, positive = inhibition of toxin": 45.5},
      {"smiles": "COc1ccccc1CN(Cc1cccnc1)S(=O)(=O)c1ccc(-n2cnnn2)c(OC)c1", "activity, positive = inhibition of toxin": -24.3},
      {"smiles": "CS(=O)(=O)N(CC(=O)Nc1ccccc1Sc1ccccc1)C1CCCCC1", "activity, positive = inhibition of toxin": -12.4},
      {"smiles": "CC(=O)Nc1ccc(N2N=C(C)C(N=Nc3ccccc3)C2=O)cc1", "note": "(stereo not drawn)", "Potency": "11.3 µM (active)"},
      {"smiles": "NC(=O)[C@@H]1CCCN1C(=O)c1ccc2nc(Cc3cccc(Cl)c3)oc2c1", "activity, positive = inhibition of toxin": -4.22},
      {"smiles": "CCOC(=O)C1CCCN(c2nc3ccccc3nc2C(C#N)C(=O)OCC)C1", "note": "(stereo not drawn)", "activity, positive = inhibition of toxin": 38.5}
    ]}
  ]
}
